Results published in the supplement of paper PMC6555819.

Columns and labels:
Assay in all cases: PBM binding z-score (relative to random genomic background probes); higher = stronger binding; sequences stand for … in GC…GCGATTGACAGCGTAGAATGAAGG
[1] = system: FXR:RXRa (NR concentration 270 nM, RXRa partner concentration 90 nM)
Summary of the method: (§1)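 For binding z-scores, the reference was random background probes on custom Agilent 4×180K protein-binding microarrays. These arrays were incubated 1 h with ligand-free nuclear receptor dimers in PBS pH 7.4, 2% milk, 0.02% Triton X-100, 1 mM DTT, 0.2 mg/mL BSA and 0.4 mg/ml salmon testes DNA. Fluorescence was scanned after antibody detection of each partner (one per run) and regression-normalized.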

[2] = system: LXRa:RXRa (NR concentration 270 nM, RXRa partner concentration 90 nM)
Summary of the method: as §1

[3] = system: LXRa homodimer (NR concentration 270 nM)
Summary of the method: as §1

[4] = system: LXRb:RXRa (NR concentration 270 nM, RXRa partner concentration 90 nM)
Summary of the method: as §1

[5] = system: LXRb homodimer (NR concentration 270 nM)
Summary of the method: as §1

[6] = system: PPARa:RXRa (NR concentration 270 nM, RXRa partner concentration 90 nM)
Summary of the method: as §1

[7] = system: PPARg:RXRa (NR concentration 180 nM, RXRa partner concentration 90 nM)
Summary of the method: as §1

[8] = system: PPARg:RXRa 270nM:90nM, anti-RXR (NR concentration 270 nM, RXRa partner concentration 90 nM)
Summary of the method: as §1

[9] = system: PPARg:RXRa 30nM:10nM, anti-RXR (NR concentration 30 nM, RXRa partner concentration 10 nM)
Summary of the method: as §1

[10] = system: PPARg:RXRa 90nM:30nM, anti-RXR (NR concentration 90 nM, RXRa partner concentration 30 nM)
Summary of the method: as §1

[11] = system: PPARg:RXRa DBDmut IVT, anti-RXR (DBD mutation: RXRa K156A/R161A, NR concentration 270 nM, RXRa partner concentration 90 nM)
Summary of the method: as §1

[12] = system: PPARg:RXRa IVT, anti-PPARg (NR concentration 270 nM, RXRa partner concentration 90 nM)
Summary of the method: as §1

[13] = system: PPARg DBDmut:RXRa IVT, anti-PPARg (DBD mutation: PPARg1 K132A/R137A, NR concentration 270 nM, RXRa partner concentration 90 nM)
Summary of the method: as §1

[14] = system: PPARg DBDmut IVT, anti-PPARg (DBD mutation: PPARg1 K132A/R137A, NR concentration 270 nM)
Summary of the method: as §1

[15] = system: PPARg homodimer (NR concentration 180 nM)
Summary of the method: as §1

[16] = system: PXR:RXRa (NR concentration 270 nM, RXRa partner concentration 90 nM)
Summary of the method: as §1

[17] = system: PXR homodimer (NR concentration 270 nM)
Summary of the method: as §1

[18] = system: RARa:RXR (NR concentration 270 nM, RXRa partner concentration 90 nM)
Summary of the method: as §1

[19] = system: RARa homodimer (NR concentration 270 nM)
Summary of the method: as §1

[20] = system: RARb:RXRa (NR concentration 270 nM, RXRa partner concentration 90 nM)
Summary of the method: as §1

Row | Sequence | PBM binding z-score [1] | PBM binding z-score [2] | PBM binding z-score [3] | PBM binding z-score [4] | PBM binding z-score [5] | PBM binding z-score [6] | PBM binding z-score [7] | PBM binding z-score [8] | PBM binding z-score [9] | PBM binding z-score [10] | PBM binding z-score [11] | PBM binding z-score [12] | PBM binding z-score [13] | PBM binding z-score [14] | PBM binding z-score [15] | PBM binding z-score [16] | PBM binding z-score [17] | PBM binding z-score [18] | PBM binding z-score [19] | PBM binding z-score [20]
1 | CCTACTGGGCCACGAAAGGTCAATGATTCAGTGA | 3.22 | 4.61 | 2.93 | 3.95 | -0.0572 | 4.44 | 4.52 | 4.6 | 1.66 | 3.59 | 5.81 | 6.07 | 0.295 | -0.781 | 2.45 | 4.54 | 0.206 | 4.68 | 0.747 | 4.09
2 | CGAACTAGGTCATTTACAGGACAGTGAATAGTAA | 4.33 | 3.3 | 1.29 | 2.69 | 0.887 | 4.56 | 6.79 | 6.09 | 3.53 | 5.66 | 8.11 | 8.23 | 5.73 | 3.57 | 2.35 | 1.74 | 0.63 | 2.39 | 0.283 | 3.39
3 | CCTTACGGGTCACTTCAGGTTATAGCATCGGAGT | 5.1 | 7.75 | 2.3 | 5.47 | 0.687 | 4.36 | 3.23 | 3.7 | 1.22 | 2.2 | 3.08 | 3.1 | 0.834 | 0.414 | 1.97 | 5.04 | 0.776 | 3.67 | 1 | 3.57
4 | CCAGACAGGTGAGAGGTAACTCAGTCTGGTACGC | -0.0103 | 0.206 | -0.48 | 0.237 | -0.589 | 1.97 | 2.93 | 4.15 | 1.95 | 3.82 | 1.59 | 1.87 | -0.562 | -0.501 | 0.989 | -0.00466 | -0.224 | 0.194 | 0.0236 | 0.78
5 | CGAACTAGGTCAGAACAGGACAGTGAGGGATGAT | 1.59 | 0.807 | -0.0765 | 0.315 | -0.376 | 2.96 | 5.04 | 4.45 | 1.74 | 3.43 | 7.05 | 7.16 | 2.36 | 0.0779 | 0.578 | 0.829 | 0.211 | 1.06 | 0.238 | 2.94
6 | TCATATAGGTAAACATGTGAAAGTCCGTAAGTTA | 0.869 | 0.742 | 0.308 | 0.769 | 0.208 | 1.58 | 1.86 | 2.39 | 3.92 | 3.22 | 4.4 | 3.17 | 1.32 | 1.79 | 0.718 | 0.808 | 0.34 | 0.815 | 1.18 | 0.412
7 | TCTTGTAGATCAACATGAGGTTAAGAAAGATCGA | 0.309 | 1.61 | 0.535 | 1.19 | 0.134 | 1.62 | 0.344 | 1.66 | 2.62 | 2.31 | 1.66 | 1.07 | 1.29 | 1.12 | -0.107 | 1.22 | -0.155 | 1.53 | 0.226 | 0.619
8 | CGAACTAGGTAATTGACAGGACAGTGAATAGTAA | -0.398 | -0.336 | 0.0257 | -0.434 | -0.603 | 0.979 | 1.09 | 0.555 | 0.0511 | 0.213 | 5.41 | 4.17 | 0.954 | 0.672 | 0.615 | -0.222 | -0.131 | -0.274 | 0.178 | -0.185
9 | CCTAGTTGCTCAAGGTCACACACGCTATAGGTAC | 4.3 | 4.59 | 4.23 | 3.72 | 1.6 | 3.98 | 2.13 | 2.77 | 0.986 | 1.95 | 1.51 | 2.33 | 0.625 | 0.725 | 3.56 | 4.21 | 2.68 | 4.4 | 2.45 | 3.97
10 | CGACCTAGGTCAAGGACAGTGAATCTCCGCACGC | 4.5 | 2.95 | -0.0211 | 2.07 | -0.684 | 3.94 | 3.55 | 3.19 | 0.64 | 1.86 | 4.04 | 3.83 | 0.362 | -0.346 | 2.36 | 1.6 | -0.248 | 2.45 | 0.805 | 4.13
11 | AATACAGGGTCATCGTAGGCCAGAGAACGCACAG | 7.44 | 6.64 | 2.11 | 4.8 | 1.09 | 6.16 | 7.11 | 6.17 | 2.74 | 5.08 | 3.24 | 4.03 | 1.71 | 1.62 | 2.96 | 5.14 | 0.451 | 5.41 | 1.51 | 4.56
12 | CGAACTAGGCCAGAACAGGACAGTGAAGGATGAT | -0.345 | -0.433 | -0.144 | -0.816 | -0.951 | 0.499 | 1.22 | 0.225 | 0.233 | 0.37 | 3.99 | 3.44 | 0.251 | 0.0234 | 0.0323 | -0.123 | -0.145 | 0.379 | 0.0972 | 0.171
13 | TCTTGTATATCAAAGGTTAAGAAAGCCGAAGCCT | 1.57 | 2.66 | 1.24 | 2.13 | 0.723 | 3.79 | 6 | 6.59 | 6.78 | 7.96 | 1.87 | 2.65 | 0.898 | 0.823 | 1.29 | 1.93 | 0.544 | 2.96 | 0.898 | 2.22
14 | CAAACTGGGTCACGAAAGGTCAAAGTCGAATGAC | 7.32 | 8.03 | 6.63 | 7.01 | 2.08 | 6.6 | 10.5 | 8.52 | 6.44 | 8.43 | 8.29 | 8.88 | 2.86 | 1.62 | 5.34 | 7.09 | 2.6 | 7.48 | 2.73 | 5.56
